The list is not random: actives were taken first. Their share in the collection is about 3.9%.
BoNT-A LC inh2: blocks Botulinum neurotoxin A light chain protease. multiplex microsphere protease substrate cleavage, flow cytometry. inhibition, % at 10 µM. 0.17% of 360,000 active; note: plate controls were buffer without enzyme for full effect and enzyme alone for no effect
Anthrax LF prot: anthrax lethal factor protease inhibition; 0.12% of 360,000 active; multiplex microsphere protease cleavage assay, LF; P15917; inhibition, % at 10 µM; note: plate controls were buffer without enzyme for full effect and enzyme alone for no effect
MazEF act: activators of E. coli MazEF toxin-antitoxin RNase; P0AE70; 0.32% of 350,000 active; FAM/BHQ RNA-DNA oligo cleavage fluorescence, 5 h; AID 504720; activation, % at 20 µM; in the data active = activation above about 50%
Target sequence (P0AE70 whole entry, looked up): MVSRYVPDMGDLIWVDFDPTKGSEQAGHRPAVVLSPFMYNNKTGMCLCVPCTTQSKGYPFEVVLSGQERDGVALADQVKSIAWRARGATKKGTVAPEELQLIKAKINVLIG
BH1578 lux ind: quorum light induction in luxS cqsA deficient V. cholerae; V. cholerae BH1578 lux reporter, luminescence, 6 h; activation, % at 18.7 µM; 0.16% of 350,000 active; in the data active = activation mostly above about 9.7%, no sharp cut-off
Autofluor counter: counter-screen for toxin protease inhibitors: compound fluorescence | 3.1% of 360,000 active | compound autofluorescence counterscreen, microsphere flow cytometry; hits give high values | fluorescence intensity (no concentration beside the values) | AID 624483; in the data active = fluorescence intensity above about 16000
BoNT-F LC inh: blocks Botulinum neurotoxin F light chain protease. Multiplex microsphere protease cleavage assay, flow cytometry. inhibition, % at 10 µM. 0.22% of 360,000 active. AID 588497; in the data active = inhibition above about 35%, passing the limit was not always enough; note: plate controls were buffer without enzyme for full effect and enzyme alone for no effect
The depositor's hits bear a star. Cut-off read from the data, not from the text of the source, unless noted: active = inhibition above about 30%; inconclusive = no clear call, values can overlap the other calls; inactive = below that.

For O=C(CN1CCN(Cc2ccccc2)CC1)NC(=O)NCc1ccco1 the results were BoNT-A LC inh2 1, Anthrax LF prot 0, MazEF act -16, Autofluor counter 2506 and BoNT-F LC inh -2.
For CCn1c(SCC(=O)NCCc2ccccc2)nnc1-c1cccs1 the results were BoNT-A LC inh2 -1, Anthrax LF prot -3, MazEF act -3, BH1578 lux ind 1, Autofluor counter 4607 and BoNT-F LC inh 9.
Cc1cc(C)cc(NC(=O)C2CCCN(c3nccc(C)n3)C2)c1 (stereo not given) was read as BoNT-A LC inh2 0, Anthrax LF prot -4, MazEF act -21, BH1578 lux ind inactive, Autofluor counter 16127* and BoNT-F LC inh 1.
`COc1ccc(Cl)cc1N(CC(=O)Nc1cccc(SC)c1)S(C)(=O)=O` gave BoNT-A LC inh2 4, Anthrax LF prot -6, MazEF act 2, BH1578 lux ind 0, Autofluor counter 21540* and BoNT-F LC inh 4.
`Cc1ccc(N(CCCCN2C(=O)c3ccccc3C2=O)C(=O)c2cccc([N+](=O)[O-])c2)cc1` gave BoNT-A LC inh2 1, Anthrax LF prot -1, MazEF act -10, BH1578 lux ind 5, Autofluor counter 16296* and BoNT-F LC inh 1.
CC[C@]1(C(=O)OC)[C@H]2C(=O)N(C)C(=O)[C@H]2[C@H]2CN(C)C(=NC)N21 was read as BoNT-A LC inh2 0, Anthrax LF prot 1, MazEF act 4, BH1578 lux ind -1, Autofluor counter 2884 and BoNT-F LC inh -3.
For CCOC(=O)c1c(NC(C)=O)sc2c1CCC(C=NCCCN(CC)CC)=C2Sc1ccccc1 the results were BoNT-A LC inh2 68*, Anthrax LF prot 31*, MazEF act 15, BH1578 lux ind 20*, Autofluor counter 4169 and BoNT-F LC inh -24.
For C(=C\c1ccccc1)/C=N/n1cnnc1 the results were BoNT-A LC inh2 -1, Anthrax LF prot -1, MazEF act -2, BH1578 lux ind -6, Autofluor counter 24268* and BoNT-F LC inh -3.
CCCCCCSc1nsc(NC(C)=O)n1 was read as BoNT-A LC inh2 0, Anthrax LF prot -2, MazEF act -1, Autofluor counter 2395 and BoNT-F LC inh 9.
`Cc1c(OCc2nn[nH]n2)ccc2c3c(c(=O)oc12)CCC(C)C3` (stereo not given) gave BoNT-A LC inh2 inconclusive, Anthrax LF prot -10, MazEF act -3, BH1578 lux ind inactive, Autofluor counter 22299* and BoNT-F LC inh -1.
For CNC(=O)COC(=O)c1nc(-n2nc(C)cc2C)ccc1Cl the results were BoNT-A LC inh2 -1, Anthrax LF prot 0, MazEF act 1, BH1578 lux ind 0, Autofluor counter 24164* and BoNT-F LC inh -3.
For CC12C=CC3(CN(Cc4ccccc4)C(=O)C3C1C(=O)NCc1ccco1)O2 (stereo not given) the results were BoNT-A LC inh2 4, Anthrax LF prot -13, MazEF act -9, BH1578 lux ind inactive, Autofluor counter 20657* and BoNT-F LC inh 6.
CC1CN(S(=O)(=O)c2ccc(Cl)c(C(F)(F)F)c2)CC(C)O1 (stereo not given) was read as BoNT-A LC inh2 inconclusive, Anthrax LF prot 2, MazEF act -1, BH1578 lux ind 0, Autofluor counter 16300* and BoNT-F LC inh -3.
`CC(C(=O)N1CCc2ccccc21)N1CCN(Cc2ccccc2)CC1` (stereo not given) gave BoNT-A LC inh2 -2, Anthrax LF prot -6, MazEF act 6, BH1578 lux ind inactive, Autofluor counter 3277 and BoNT-F LC inh 6.
Screening COc1ccc(-n2cccc2C=O)cc1 returned BoNT-A LC inh2 -1, Anthrax LF prot -1, MazEF act -8, BH1578 lux ind 0, Autofluor counter 2784 and BoNT-F LC inh -5.
For Cc1cc(C)n(CC(O)Cn2cnc3c2c(=O)n(C)c(=O)n3C)n1 (stereo not given) the results were BoNT-A LC inh2 -1, Anthrax LF prot -4, MazEF act -3, BH1578 lux ind inactive, Autofluor counter 22564* and BoNT-F LC inh -5.
For COc1ccc(CN2C(=O)C(C)Oc3ccccc32)cc1 (stereo not given) the results were BoNT-A LC inh2 -6, Anthrax LF prot 1, MazEF act -27, BH1578 lux ind -1, Autofluor counter 4306 and BoNT-F LC inh 12.

High-throughput results (PubChem BioAssay)
